# Test results taken from PubChem BioAssay AID1259415 (National Center for Advancing Translational Sciences (NCATS), 2018).
# The whole screen tested about 410,000 compounds, of which about 18,000 (4.4%) were called active. Not shown: some 7% with an inconclusive outcome. The sample as a whole holds a higher share of actives than the screen did. Unmarked numbers belong to inactive results. Rule as the data show it: active = activity change below about -60%; inconclusive = no clear call, values can overlap the other calls; inactive = above about -39%.
# Test: qHTS Assay for inhibitors of the human cytomegalovirus (HCMV)
# Conditions: HFF cells, HCMV-luciferase reporter, 72 h; at 57.5 µM; stronger effect = lower value
# Procedure, shortened: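 HFF cells seeded 16 h at 37C, treated with compounds, infected with luciferase-reporter HCMV at MOI 1 PFU/cell; luciferase read at 72 h post infection, normalized to buffer-only and Salinomycin controls.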
# % is scaled to controls: 0 for no effect and ±100 for the full control effect.
row,Compound,"activity change, negative = inhibition"
1,O=[N+]([O-])c1ccccc1-c1cc(-c2ccccc2[N+](=O)[O-])on1,24.9%
2,CC(C)Oc1ccc(NC(=O)c2cc3ccccc3o2)cc1,84.8%
3,CC(C)c1ccc(OCC(=O)N(Cc2ccc(N(C)C)cc2)C2CCS(=O)(=O)C2)cc1 (centres undefined),7.29%
4,Cc1ccc(OCc2nc(C#N)c(N3CCCC3)o2)cc1,-14.4%
5,Cc1ccc(-n2cc3ccc([N+](=O)[O-])cc3n2)cc1,46.8%
6,Cc1ccc(OCCOCCOc2ccc(Br)cc2/C=N\NC(=O)c2ccncc2)cc1,-1.54%
7,O=C1CCCCC1C(=O)c1ccccc1 (centres undefined),7.64%
8,Cc1nc2ccn(Cc3cccs3)c(=O)c2cc1C(=O)NCc1ccc(Cl)cc1,0.24%
9,Cc1ccc(Oc2cc(NC(=O)CCCn3nc(C)c([N+](=O)[O-])c3C)cc([N+](=O)[O-])c2)cc1,3.84%
10,COC(=O)c1ccc(C2C(C(=O)Nc3ccccc3)=C(C)Nc3nc4ccccc4n32)cc1 (centres undefined),1.76%
11,Cc1ccc(S(=O)(=O)N2C[C@@H]3CCCC[C@@H]3[C@@H](C)[C@H]2c2cn(Cc3ccccc3)c3ccc(F)cc23)cc1,-65.2% (active)
12,NC(=O)c1ccc(Nc2ccc3c(c2)CCC3)c([N+](=O)[O-])c1,-8.76%
13,Cn1c(=O)c2c(nc(NCCc3ccccc3)n2Cc2ccccc2)n(C)c1=O,-84.2% (active)
14,Cc1cc(C)cc(NC(=O)Cn2nc(N3CCN(c4ccccc4)CC3)ccc2=O)c1,-10.6%
15,N#C/C(=C/c1cccc([N+](=O)[O-])c1)c1nnc2n1CCCCC2,-95.5% (active)
16,CCCCC[C@H](C)N1C[C@@H](COCc2ccccc2)Oc2cc(N3CC[C@@H](N(C)C)C3)ccc2S1(=O)=O,-94.8% (active)
17,COc1ccc(OCC(=O)Nc2ccc(NC(=O)c3ccco3)c(C)c2)cc1,-98.9% (active)
18,COc1ccc(-c2c(C#Cc3ccccc3)c3ccccc3n2C)cc1,-78.4% (active)
19,Cc1ccc(C(=O)N/C(=C\c2cn(S(=O)(=O)N(C)C)c3ccccc23)C(=O)N2CCCC2)cc1,-95.9% (active)
20,Cn1c(=O)c2sccc2n2c(CCC(=O)NCc3ccccc3Cl)nnc12,9.44%
21,COC(=O)CCCCCN1C(=O)NC(c2ccc(-c3ccccc3)cc2)C(C(=O)OCc2ccccc2)=C1C (centres undefined),19.6%
22,CCSc1ncc(Cl)c(C(=O)Nc2c(C(=O)c3ccccc3)oc3ccccc23)n1,12.8%
23,CCOC(=O)N1CCc2c(sc3c2c(=O)n(Cc2ccccc2)c(=O)n3CC(=O)Nc2cccc(C)c2)C1,-9.95%
24,O=C(NCCCO)C(=O)Nc1c2c(nn1-c1ccccc1)CSC2,-2.71%
25,CC(Nc1ccccc1)c1cccnc1 (centres undefined),4.97%
26,O=C(NCCS(=O)(=O)N1CCN(c2ccc(F)cc2)CC1)c1ccccc1Br,20.8%
27,COc1cccc(CNc2ncc(-c3ccccc3)n2C)c1,34.7%

row,Compound,"activity change, negative = inhibition"
1,Cc1[nH]c(C)c(S(=O)(=O)N2CCN(c3cccc(C(F)(F)F)c3)CC2)c1C(=O)N1CCCC1,-9.51%
2,Nc1[nH]c(C(=O)c2ccccc2)c(-c2ccc(Br)cc2)c1C(=O)NC1CC1,-20.4%
3,COc1ccccc1CCNS(=O)(=O)c1cn(C)nc1C,-2.46%
4,CC1C(C)N(C(=O)CCl)c2ccccc2N1C(=O)CCl (centres undefined),-38.8%
5,Cc1ccccc1CSCCNC(=O)C1CCN(S(=O)(=O)Cc2ccccc2)CC1,-4.14%
6,CCc1ccccc1NC(=O)Cc1ccc(NC(=O)N2CCCCc3ccccc32)cc1,18.7%
7,CCOC(=O)c1c(NC(=O)c2ccc(S(=O)(=O)N(CC)CC)cc2)sc2c1CCCCC2,49.3%
8,Cc1cc(C(=O)COc2ccccc2[N+](=O)[O-])c(C)n1-c1cccc(S(=O)(=O)N2CCOCC2)c1,-89.3% (active)
9,CCCCNC(=O)c1onc(CSc2cccc(OC)c2)c1C(=O)O,31.1%
10,COc1ccc(OCc2ccc(-c3nc(C#N)c(N4CCN(c5ccccc5)CC4)o3)o2)cc1,2.46%
11,COc1cccc(-c2n[nH]c3c2C(c2cccc(O)c2)N(C)C3=O)c1 (centres undefined),179%
12,CSc1ccc(C2c3c(oc4ccccc4c3=O)C(=O)N2CCCN2CCOCC2)cc1 (centres undefined),7.95%
13,Cc1ccc(C)c(OCC(=O)Nc2sc3c(c2C#N)CCCC3)c1C,-17.4%
14,CN(C)C(CNC(=O)c1cc(Br)c(Br)s1)c1ccco1 (centres undefined),-67.9% (active)
15,Cc1cc(NC(=O)C2CCC(CNS(=O)(=O)c3ccc(Br)s3)CC2)ccc1Br (centres undefined),-4.58%
16,COc1ccc2nc3n(c(=O)c2c1)-c1ccc(Cl)cc1C(=O)NC3Cc1ccccc1 (centres undefined),-25.7%
17,O=C(Nc1nccs1)c1cc(S(=O)(=O)N2CCOCC2)c(Cl)cc1Cl,32.2%
18,COc1ccc(CCNc2cc(N3CCN(C(=O)c4ccccc4OC)CC3)ccc2[N+](=O)[O-])cc1OC,-94% (active)
19,COC(=O)C(c1ccccc1)N1CCCCCC1 (centres undefined),-22.2%
20,Cc1cccc(CSc2nc3ccncc3n2Cc2ccc(C(=O)O)cc2)c1,9.17%
21,CCCSc1ncc(Cl)c(C(=O)Nc2c(C(=O)Nc3ccccc3)oc3ccccc23)n1,-20.1%
22,Cc1ccccc1NC(=O)c1cc2c([nH]c1=O)CC(C)(C)CC2=O,43%
23,COc1cc(NC(=O)c2noc3c2CSc2ccccc2-3)cc(OC)c1OC,40.1%
24,COc1ccccc1Nc1c2c(nc3ccc(NC(=O)/C=C/c4cc(OC)c(OC)c(OC)c4)cc13)CCCC2,-98.3% (active)
25,CN(C)c1ccc(C(CNS(=O)(=O)c2cc(F)ccc2F)N2CCOCC2)cc1 (centres undefined),-0.38%
26,Cc1ccc(C(=O)Nc2cc3c(cc2N2CCCC2)n(C)c(=O)c(=O)n3C)cc1,0.153%
27,COc1cc(NC(=O)Cn2nc(-c3ccc(C)c(C)c3)ccc2=O)cc(OC)c1,10.3%
